KB-V1 cytotox: kills drug-selected multidrug resistant KB-V1 cells. 400,000 compounds, 3.4% hits. KB-V1 MDR cells viability, CellTiter-Glo, 72 h. Potency, µM (series often up to 46.1 µM), hits mostly cytotoxic. AID 1347076; further: on the % scale 0 is the no-effect control and ±100 the full control effect; nearly all actives have a fitted effect of over 60% in size
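Cytotoxicity via CellTiter-Glo luminescence after 72 h compound exposure at 37 degrees C. Cells: drug-selected KB-V1 line, DMEM phenol-red free plus 10% FBS. Compounds tested at multiple concentrations; normalized data fitted to concentration-effect curves.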
MCF10A rereplic: induces DNA re-replication in MCF 10a normal breast cells. MCF 10A DNA re-replication, Hoechst nuclear intensity, 48 h. Potency, µM (series often up to 46.1 µM), without a hit: at the highest dose activity, positive = re-replication, actives largely listed as activators. 350,000 compounds, 2.9% hits. AID 624296; further: % of control where 0% means no effect; nearly all actives have a fitted effect of over 50% in size
SW480 rerep: DNA re-replication induction in SW480 cells. SW480 DNA re-replication, Hoechst DNA content imaging, 48 h. Potency, µM (highest dose often 46.1 µM), for inactives: top-dose re-replication activation, actives largely listed as activators. 340,000 compounds, 1.8% hits; further: % of control where 0% means no effect; nearly all actives have a fitted effect of over 55% in size
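Treated cells incubate 48 hr (37 C, 5% CO2), are stained 40 min with Hoechst, and nuclear fluorescence is enumerated; a rise in nuclei with high DNA signal marks re-replication.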
HT1080 IDH1KD tx: toxicity to HT-1080 IDH1 knockdown cells (counter line) | HT-1080 IDH1 knockdown viability, ATP luminescence, 48 h | Potency, µM (top dose mostly 46.1 µM), without a hit: at the top dose activity, negative = toxicity, actives largely listed as cytotoxic | 360,000 compounds, 2% hits;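 further: 0% = DMSO wells and -100% = cell-free medium wells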
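Cytotoxicity counter-line: IDH1KD HT-1080, 48 h, CellTiter-Glo. Curves classed by r2, magnitude and activity.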
HT1080NT lethal: kills 2HG-producing HT-1080-NT fibrosarcoma cells | Potency, µM (highest dose often 46.1 µM), for the others: at the highest dose activity, negative = less viability, usual class: cytotoxic | 360,000 compounds, 1.6% hits | HT-1080-NT fibrosarcoma viability, CellTiter-Glo ATP luminescence, 48 h;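 further: NT is the 2HG producing partner of a matched IDH1 knockdown line; 0% = DMSO-treated cells and -100% = media-only wells without cells; nearly all actives have a fitted effect of over 55% in size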
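Viability of the 2HG-overproducing fibrosarcoma line after 48 hours of compound exposure at 37 degrees C was determined by luminescence with CellTiter-Glo, and concentration-effect curves were then fitted and categorized.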
KB-3-1 cytotox: kills parental KB-3-1 adenocarcinoma cells. KB-3-1 viability, CellTiter-Glo ATP luminescence, 72 h. Potency, µM (series often up to 46.1 µM), actives largely listed as cytotoxic. 400,000 compounds, 1.4% hits. AID 1347075; further: on the % scale 0 is the no-effect control and ±100 the full control effect; nearly all actives have a fitted effect of over 60% in size
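KB-3-1 cells, DMEM (no phenol red) + 10% FBS; compound by pin transfer, 72 h, 37 °C. Readout: CellTiter-Glo luminescence after 10 min. Data normalized, curve-fitted.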
Active calls of the source: *; i = inactive; ? = inconclusive; / = not tested or not shown; [ ] = remark or other dose. A selection: hits, their analogues and other compounds. The true share with any hit is near 8%. The call rests on the fitted dose curve; in most records, active means well fitted curve in the direction sought with a large enough effect; inconclusive means small, poorly fitted or top-dose-only effect, or another doubt; inactive means no such curve, though single readings can be large; an effect the other way counts as inactive or inconclusive. Potency means the concentration at half of the fitted maximal effect.

SMILES	KB-V1 cytotox	MCF10A rereplic	SW480 rerep	HT1080 IDH1KD tx	HT1080NT lethal	KB-3-1 cytotox
CC(C)CNC(=O)COC(=O)c1c2c(nc3ccccc13)/C(=C\c1cccs1)CC2	?	?	6.5µM*	?	-5%	i
CCOC(=O)/C(=N\Nc1ccccc1Cl)N1CCN(C)CC1	?	11%	3%	-19%	-16%	i
[O-][N+]1=c2ccc(Nc3ccccc3)cc2=NC12CCCCC2	?	7.3µM*	7.3µM*	16µM*	?	?
Cn1c2ccccc2c(=O)c2c(=O)n(C3CCCCCC3)c(C3CCCCC3)nc21	?	?	4%	4%	0%	?
CCCCNC(=O)c1ccc2c(c1)N(C)C(=O)c1ccccc1S2	i	12%	12%	9%	-10%	i
CCn1c(C(=O)N2CCC(C(=O)NCCc3ccc(OC)cc3OC)CC2)cc2sccc21	i	/	/	/	/	i
CCCCOc1cccc(C(=O)N(Cc2ccc(C)o2)c2ccccn2)c1	i	/	/	/	/	i
COc1ccc(CCC(=O)NCc2ccc3c(c2)CCN3C(=O)c2cccc(C)c2)cc1	i	/	/	/	/	?
Cn1c(/C(C#N)=C/C2CC=CCC2)nc2ccccc21 (centres undefined)	i	-2%	-9%	?	?	i
COc1cc(C2C3=C(COC3=O)Oc3cc4c(cc32)OCO4)ccc1OC(C)=O (centres undefined)	2.1µM*	?	3.7µM*	5.8µM*	?	0.82µM*
CCC(=O)c1ccc(N2CCN(C(=O)c3cccs3)CC2)c(F)c1	i	6.5µM*	?	-1%	-1%	i
CCc1nnc(NC(=O)CCc2c[nH]c3ccccc23)s1	i	-8%	2%	0%	-18%	i
O=C(C=Cc1ccccc1)CC(c1ccccc1)N1CCOCC1 (centres undefined)	i	3.7µM*	3.7µM*	?	4.1µM*	?
O=C1CC(c2cccc(Cl)c2)CC(O)=C1C=NC1CCCC1 (centres undefined)	21µM*	?	1%	8%	-2%	i
Cc1ccc(CN2CCCn3nc(C(=O)NCCc4cccc(C)c4)cc3C2=O)cc1	i	/	/	/	/	?
CCOC(=O)c1sc(N/N=C/c2ccc(N(C)C)cc2)nc1C	i	?	?	11%	-1%	?
CC1CN(c2nc3ccccc3cc2-c2ccccc2)CC(C)O1 (centres undefined)	i	21µM*	-1%	-13%	-21%	i
O=C(Nc1ccc(S(=O)(=O)N2CCCCC2)cc1)C1CCCN(C(=O)c2ccc(Cl)cc2)C1 (centres undefined)	i	29%	-1%	-10%	-8%	9.2µM*
O=C(CN1C(=O)CS/C1=C\c1nc(-c2ccc(Cl)cc2)cs1)Nc1cccnc1Cl	i	?	?	-7%	-5%	i
O=C1CC(c2ccccc2)CC(O)=C1C=NCc1ccccc1Cl (centres undefined)	?	?	-1%	?	5.6µM*	?
Cc1ccc(Sc2c(C)nn(C(C)(C)C)c2OC(=O)CC(C)C)cc1	i	/	/	/	/	i
Nc1ncnc(Nc2ccc(F)cc2)n1	i	13%	-1%	3%	2%	i
Cc1ccc(C(=O)NCCc2csc(-c3cccnc3)n2)cc1	i	-2%	-12%	13%	-4%	i
CCN(C(=O)CSc1nc2scc(-c3ccccc3)c2c(=O)n1C)C1CCS(=O)(=O)C1 (centres undefined)	i	24%	-19%	0%	-2%[9.24 µM]	i
Fc1ccc(Nc2nc3ccccc3c3nncn23)c(Cl)c1	i	/	/	/	/	i
SMILES	KB-V1 cytotox	MCF10A rereplic	SW480 rerep	HT1080 IDH1KD tx	HT1080NT lethal	KB-3-1 cytotox
CC(=O)CSc1ccc(-c2nc3ccccc3[nH]2)cn1	9.2µM*	4%	-11%[9.22 µM]	9.2µM*	?	?
O=C(Nc1nnc(SCc2ccc(F)cc2)s1)C1CC(=O)N(Cc2ccccc2)C1 (centres undefined)	21µM*	?	29%	22%	4%	i
Cc1ccc(C)c(-c2[nH]c3c(c2-c2c(-n4cccc4)n(C)c(=O)[nH]c2=O)c(=O)[nH]c(=O)n3C)c1	i	/	/	/	/	i
Cc1nnsc1C(=O)NNc1c(Cl)cccc1Cl	i	8%	-11%	-7%	?	i
Cc1ccc2c(=O)c(C(=O)c3cccc(Cl)c3)cn(CC(=O)Nc3ccc4c(c3)OCCO4)c2n1	i	/	/	/	/	i
C=CCOc1cccn2c(N(C=O)Cc3ccccc3)c(CC)nc12	i	/	/	2%	8%	i
O=C(CN1CCN(C/C=C/c2ccccc2)CC1)Nc1cc([N+](=O)[O-])ccc1Cl	23µM*	14%	10%	-2%	-9%	?
O=C(Nc1cccc(-c2nnc(-c3ccccc3)o2)c1)c1ccc(Br)o1	21µM*	-2%	?	?	-22%	i
COc1ccc(N(CC(=O)NC2CCCC2)C(=O)Cn2nnc(-c3ccc(C)cc3)n2)cc1OC	13µM*	-1%	4%	1%	-1%	i
Cc1cccc(NCc2ccc(O)c3ncccc23)c1	i	?	?	?	18µM*	23µM*
CCCCOC(=O)c1ccc(NC(=O)c2cc(-c3cccs3)on2)cc1	i	/	/	/	/	i
COc1ccc(O)c(/C=N/NC(=O)CCC(=O)Nc2cccc(C)c2)c1	?	?	5.8µM*	?	?	i
CCN(CC)CCC(=O)Nc1cccc2c1C(=O)c1ccccc1C2=O	18µM*	-20%	?	15µM*	18µM*	?
COc1ccc(CN(C(C)=O)c2cccc(C)c2C)cc1	?	?	?	?	16µM*	?
CN(c1ccccc1)S(=O)(=O)c1cccc(C(=O)NC2CCCC2)c1	/	-4%	1%	0%	-4%	/
Brc1cccc[n+]1CCCCCC[n+]1ccccc1Br	i	/	/	/	/	i
Cc1ccc(S(=O)(=O)CCC(=O)NCCc2ccccc2)cc1	i	5%	-6%	-5%	-2%	i
CCOc1ccc(-c2[nH]ncc2-c2ccc(OC)c(OC)c2)c(O)c1	3.7µM*	?	2.6µM*	2.2µM*	6.3µM*	?
CC[C@@H]1CCC[C@@H](O)[C@@H](C)C(=O)O[C@H](C)[C@@H](C)C/C=C(C)/C(OC)=C\C(=O)N(C)C([C@@H](C)CC)C(=O)N(C)[C@@H](C(C)C)C(=O)N(C)[C@@H](COC)C(=O)N2CCC[C@H]2C(=O)N(C)[C@@H](C(C)C)C(=O)N2CCC[C@H]2C(=O)O1 (some centres undefined)	1.8µM*	/	/	?	?	?
CCOC(=O)[C@]12CCCC=C1N(Cc1ccccc1)C(=O)[C@H](CC(=O)NCc1cccc(C(F)(F)F)c1)C2	?	/	/	?	29µM*	i

From PubChem
